Compound activity deposited in PubChem by National Center for Advancing Translational Sciences (NCATS).
Only some compounds are listed: those with a hit (about 21% of all), similar ones and a draw of the others.
Pf growth 96h – P. falciparum growth inhibition at 96 hours. Potency, µM (series often up to 28.7 µM), for inactives: at the highest dose activity change, negative = inhibition, actives largely listed as inhibitors. P. falciparum luciferase reporter growth, 96 h. hit rate 6.9% among 320,000; also: potency is read from the fitted curve at half-maximal effect; % is scaled to controls: 0 for no effect and ±100 for the full control effect
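Two-generation exposure (96 h) targets delayed-death phenotype. Reporter parasites carrying integrated firefly luciferase, in red cells at 2% hematocrit and 0.05% parasitemia final, kept at 37 C, 5% CO2; luminescence loss indicates inhibition.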
AMA1-RON2 inh – AMA1-RON2 (P. falciparum) interaction inhibition. AlphaScreen AMA1-biotinylated RON2 peptide binding. Potency, µM (highest dose often 58.2 µM), for the others: at the highest dose activity change, negative = inhibition, usual class: inhibitors. hit rate 0.2% among 360,000. AID 720542;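 also: potency is read from the fitted curve at half-maximal effect; 0% = vehicle wells and -100% = peptide control; nearly all actives have a fitted effect of over 45% in size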
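AMA1 (3D7) with his tag at 25 nM final met compounds first, then biotinylated RON2 peptide at 25 nM; detection used donor plus acceptor beads, 10 µg/mL apiece, read by AlphaScreen after 30 min at room temperature.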
Cycloheximide cs – counter-screen hit for Shiga toxin inhibitors, cycloheximide; cell reporter, cycloheximide protein synthesis inhibition counterscreen; max response, %; AID 2314; hit rate 12% among 300,000; in the data active = max response mostly above about 13%, no sharp cut-off; inactive = mostly below about 14%; also: read at 38.3 µM for the half of the compounds with a filed dose; 0% is about no effect
Pf growth 48h – inhibits P. falciparum growth in the first generation, 48 h; P. falciparum luciferase growth in erythrocytes, 48 h; Potency, µM (doses to about 28.7 µM), for inactives: at the highest dose activity change, negative = inhibition, most hits filed as inhibitors; hit rate 5.9% among 310,000; AID 504832; also: potency is read from the fitted curve at half-maximal effect; % is scaled to controls: 0 for no effect and ±100 for the full control effect
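Parasite viability was followed by luminescence of a genomically integrated firefly luciferase. Cultures held 0.1% parasitemia at 2% hematocrit (final), incubated under 5% CO2 at 37 C.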
HCV inh – inhibitors of hepatitis C virus infection. AID 651820. Potency, µM (titrated, usually from 41.8 µM), for inactives: top-dose activity change, negative = inhibition, usual class: inhibitors. Huh7.5.1 HCVcc-Cre infection, luciferase reporter, 44 h. hit rate 3.4% among 340,000; also: potency is read from the fitted curve at half-maximal effect; % is scaled to controls: 0 for no effect and ±100 for the full control effect
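Infectious HCVcc-Cre (~0.5 moi) was added to cells just after compound, with cells seeded 4 h earlier at 1,000 per well. Luciferase activity after 44 h culture reported infection; substrate was incubated 15 min at room temperature before reading.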
Shiga toxin inh – inhibitors of Shiga toxin in Vero cells. Vero cells, Shiga toxin protein synthesis inhibition reporter. inhibition, % at 38.7 µM. hit rate 9.2% among 290,000; in the data active = inhibition mostly above about 28%, no sharp cut-off; inactive = mostly below about 43%; also: 0% is about no effect
Active calls of the source: *; ? = inconclusive; . = no result given. Unless noted, calls follow the shape of the dose curve; as a rule, active = well fitted curve in the direction sought with a large enough effect; inconclusive = small, poorly fitted or top-dose-only effect, or another doubt; inactive = no such curve, though single readings can be large; an effect the other way counts as inactive or inconclusive.

SMILES	Pf growth 96h	AMA1-RON2 inh	Cycloheximide cs	Pf growth 48h	HCV inh	Shiga toxin inh
Cc1ccc(-c2nnc(N3CCN(c4ccccn4)CC3)c3ccccc23)cc1	-9%	?	-2	13µM*	?	-6
O=C(Nc1cccc(O)c1)c1cc(-c2ccco2)on1	133%	-1%	22*	56%	-9%	49*
OCCCNc1nc(-c2ccccc2)c2cc(Br)ccc2n1	1.7µM*	0%	5	-9%	-2%	-5
CC(C)(C)OC(=O)Nc1ccccc1-n1nnnc1C(C(=O)c1ccc(F)cc1)N1CCN(c2ccccn2)CC1 (configuration not stated)	.	32%	.	.	.	.
Cc1ccc(C2CC(=O)c3cnc(NC(=O)c4ccco4)nc3C2)cc1 (configuration not stated)	?	3%	1	-7%	12%	22
Cc1nc(SCC(=O)Nc2c(C)n(C)n(-c3ccccc3)c2=O)c2cnn(-c3ccccc3)c2n1	.	-8%	.	.	25µM*	.
N/C(=N\OC(=O)Oc1ccccc1)c1ccc([N+](=O)[O-])cc1	5%	?	0	23%	29%	-3
Cc1ccc(S(=O)(=O)c2cccc(S(=O)(=O)N3CCCC3)c2)cc1S(=O)(=O)N1CCCC1	87%	12%	7	-34%	16µM*	-8
COc1ccc(OC)c(N2Cc3ccccc3C2)c1	12µM*	-9%	-1	5.9µM*	?	3
CC(=O)Nc1ccc(NS(=O)(=O)c2c(Cl)cccc2Cl)cc1	?	12%	-4	-2%	4%	14
O=C(N/N=C/C=C/c1ccccc1)C(O)c1ccccc1 (configuration not stated)	.	4%	.	.	24%	.
O=C(COC(=O)c1cccc([N+](=O)[O-])c1)Nc1ncc(Br)s1	.	3%	.	.	1%	.
COc1ccccc1NS(=O)(=O)c1cc(NC(=O)CCc2nc3ccccc3c(=O)[nH]2)ccc1C	10µM*	-15%	.	?	?	.
S=C1Nc2ccccc2Sc2ccccc21	?	48%	6	-25%	-9%	-6
CN1C(=O)/C(=C\C=C2/CCCN2C)N(C)C1=S	12%	17%	23*	33%	-8%	54
CCOc1ccc(C2C(C(=O)c3ccco3)=C(O)C(=O)N2CCN2CCOCC2)cc1 (configuration not stated)	32%	7%	26*	18%	18%	54*
Nc1c(C(=O)c2ccc(Cl)cc2)oc2ccccc12	123%	-3%	32*	50%	37%	65*
N/C(=N\NS(=O)(=O)c1ccccc1C(F)(F)F)c1ccccn1	33%	108%	13	?	13%	11
O=C(Nc1ccccc1C(=O)O)c1ccc(Br)c(S(=O)(=O)NCc2ccccc2)c1	10%	6%	6	25%	8%	-4
COC(=O)C1=C(c2ccc(C(C)=O)cc2)C[C@@H]2CC[C@H]1N2C(=O)NCCOc1ccccc1Cl	?	0%	.	?	?	.
CC[C@H]1OC(=O)[C@H](C)[C@@H](O[C@H]2C[C@@](C)(OC)[C@@H](O)[C@H](C)O2)[C@H](C)[C@@H](O[C@@H]2O[C@H](C)C[C@H](N(C)C)[C@H]2O)[C@](C)(O)C[C@@H](C)CN(C)[C@H](C)[C@@H](O)[C@]1(C)O	0.13µM*	0%	.	13µM*	?	.
Cc1ccccc1NC(=O)COC(=O)c1ccc(S(=O)(=O)N2CCCC2)cc1	23%	-2%	.	20%	5%	.
Oc1ccc(C[C@H]2CNC(=S)N2CC2CCCN2C[C@H](Cc2ccc(O)cc2)N2C[C@H](Cc3ccc(O)cc3)N(CC3CCCCCC3)C2=S)cc1 (some centres not stated)	.	25%	.	.	?	.
Cc1ccccc1C(=O)NC1CCN(Cc2nnnn2C(C)(C)C)CC1	46%	-11%	1	6%	13%	-14
O=C(c1ccco1)N1CCN(c2ccc(N3CCCCC3)nn2)CC1	?	13%	.	-3%	18%	.
SMILES	Pf growth 96h	AMA1-RON2 inh	Cycloheximide cs	Pf growth 48h	HCV inh	Shiga toxin inh
Cc1cccc(NS(=O)(=O)c2c(C)nc3scc(C)n3c2=O)c1	16%	8%	-2	?	-2%	-8
COc1ccc(/C=N/NC(=O)c2ccccc2O)cc1Cn1cc(Cl)cn1	0%	32%	16*	47%	22%	43
O=C(COC(=O)c1cccnc1Cl)c1ccccc1	?	-2%	47*	46%	21%	71*
Cc1ccc(NC(=O)COCC(=O)Nc2ccc(C)cc2)cc1	-14%	6%	-2	23%	0%	-2
COc1ccc(OCCOc2ccccc2[N+](=O)[O-])cc1	-14%	-5%	39*	86%	-17%	26
Cc1ccc(-n2ncc3c(SCc4ccccc4)ncnc32)cc1	164%	34%	20*	195%	37%	20
CC[C@H]1CN2CCC1C[C@@H]2[C@H](O)c1ccnc2ccc(OC)cc12 (some centres not stated)	.	-7%	.	.	-1%	.
COc1ccc(F)cc1S(=O)(=O)Nc1cc2c3c(c1)CCN3C(=O)CC2	-5%	-7%	.	10%	3%	.
Cc1nc(CS(=O)(=O)c2ccc(Cl)cc2)cc(Sc2ccc(Cl)cc2)n1	2.3µM*	-1%	3	3.3µM*	?	0
Cc1cc(NC(=O)CSc2nc3c(sc4ccccc43)c(=O)n2CCCN2CCOCC2)n[nH]1	?	-6%	-1	.	5.6µM*	-8
NC(=S)N/N=C/c1ccccc1OCc1cccc(Cl)c1	9.3µM*	0%	-2	13µM*	11µM*	16
Cc1cc(O)c(NC(=O)c2ccco2)cc1C	7%	-21%	57*	3%	-7%	99*
O=[N+]([O-])c1cc(CN2CCN(c3cccc(C(F)(F)F)c3)CC2)c2cccnc2c1O	?	-82%	-7	0.83µM*	4µM*	-12
O=C(OCC(=O)c1c[nH]c2ccccc12)c1ccc(Br)o1	.	-6%	26*	1%	12%	111*
O=C(Nc1cccc2ccccc12)N1CC=C(c2ccccc2)CC1	0.1µM*	-2%	-4	.	2%	35
Cc1ccccc1C(=O)NC1CCN(Cc2nnnn2C2CCCC2)CC1	6.6µM*	38%	-2	-9%	7%	0
COc1ccc(/C(N)=N/OC(=O)c2cccc([N+](=O)[O-])c2)cc1OC	.	0%	1	9%	5%	-19
CN1OC[C@@H]2COc3ccc4ccccc4c3[C@@H]21	90%	-4%	16	13µM*	2%	55
CC(C)(CNc1ccc(C(F)(F)F)cc1[N+](=O)[O-])N1CCOCC1	5.9µM*	-8%	-1	9.3µM*	-29%	7
Cc1c(C(=O)N2CCNCC2)oc2ccccc12	-10%	-2%	-5	3%	6%	2
O=C(Nc1ccccc1)c1cccc(C(F)(F)F)c1	3%	14%	11*	42%	22%	33*
COc1ccccc1-c1sc2cc3c(cc2c1-c1ccc2c(c1)OCO2)OCO3	?	-9%	.	?	0%	.
